Calls of active or inactive are those of the source.

Assay [1] has as its system Plasmodium falciparum Sir2 (PF13_0152, Sir2A). The assay is described as follows: Plasmodium falciparum Sir2A binding compounds – biochemical, small-molecule microarray, 635 nm fluorescence, primary screen (AID 1098).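 Further: score merges spot fluorescence intensity with its signal-to-noise ratio.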 Conditions: fluorescence 635 nm, higher = more signal.
The nature of assay [2]: probe aDKK1 binding to arrayed compounds – biochemical, biotinylated probe, 635/667 nm fluorescence, primary screen (AID 1099).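 Further: score merges 667nm spot fluorescence with signal to noise across triplicate slides.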 The note with it: small-molecule microarray, higher = more signal.
Assay [3] can be described thus: probe aCHRDL2 binding to arrayed compounds – biochemical, biotinylated probe, 635/667 nm fluorescence, primary screen (AID 1100). The note with it: small-molecule microarray, higher = more signal.
Assay [4] in a line: change in splice reporter luminescence, either direction, cell-based, HEK293, spliceosome inhibition project, primary screen (AID 1101).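 Further: HEK293 cells carrying a splicing-competent luciferase reporter gene; test concentration not given here.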 Conditions: HEK293 splicing luciferase reporter, 24 h, higher = more signal, called active from +8 up or from −8 down. For orientation: In a reporter assay the amount or activity of a reporter protein is the signal.
The target of assay [5] is Fibroblast growth factor 10 (Homo sapiens) (UniProt O15520). The assay is described as follows: compounds binding fibroblast growth factor 10 – biochemical, small-molecule microarray, 635 nm fluorescence, primary screen (AID 1102). The note with it: FGF10 binding, fluorescence 635 nm, higher = more signal.
Sequence of Fibroblast growth factor 10 (Homo sapiens) (O15520 whole entry, looked up): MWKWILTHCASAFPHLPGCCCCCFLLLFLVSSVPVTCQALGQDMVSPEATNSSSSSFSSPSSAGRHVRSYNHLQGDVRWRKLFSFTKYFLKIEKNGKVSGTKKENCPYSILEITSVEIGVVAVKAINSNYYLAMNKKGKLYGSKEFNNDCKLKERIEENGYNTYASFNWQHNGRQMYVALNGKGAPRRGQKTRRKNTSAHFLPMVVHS
Assay [6] relates to glycogen synthase kinase-3 (GSK3A per assay name; protocol says GSK3B). Nature of the assay: compounds binding glycogen synthase kinase-3 – biochemical, small-molecule microarray, 635 nm fluorescence, GSK3A, primary screen (AID 1103). Further: the record names both GSK3A and GSK3B. The note with it: fluorescence 635 nm, higher = more signal.
Assay [7] has as its target Epidermal growth factor receptor (Homo sapiens) (UniProt P00533). Nature of the assay: compounds binding epidermal growth factor receptor – biochemical, small-molecule microarray, 635 nm fluorescence, primary screen (AID 1104).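 Further: score merges 667 nm emission intensity with spot signal to noise over triplicate slides.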 Conditions: EGFR binding, higher = more signal.
The target in assay [8] is Follistatin-related protein 3 (Homo sapiens) (UniProt O95633). The assay is described as follows: compounds binding follistatin-related protein 3 – biochemical, small-molecule microarray, 635 nm fluorescence, primary screen (AID 1105).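 Further: score merges emission near 667 nm and signal to noise per printed spot across three slides.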 The note with it: FSTL3 binding, higher = more signal.
Sequence of Follistatin-related protein 3 (Homo sapiens) (O95633 whole entry, looked up): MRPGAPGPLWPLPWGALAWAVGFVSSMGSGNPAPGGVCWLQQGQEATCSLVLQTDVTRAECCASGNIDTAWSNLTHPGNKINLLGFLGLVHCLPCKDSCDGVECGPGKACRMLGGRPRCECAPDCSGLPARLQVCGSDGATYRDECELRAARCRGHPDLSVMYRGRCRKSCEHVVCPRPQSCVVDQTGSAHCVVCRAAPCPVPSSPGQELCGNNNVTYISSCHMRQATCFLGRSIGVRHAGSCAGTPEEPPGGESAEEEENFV
Assay [9] has as its target Dickkopf-related protein 1 (Homo sapiens) (UniProt O94907). Nature of the assay: small molecules binding DKK1 protein – biochemical, small-molecule microarray, 635 nm fluorescence scan, primary screen (AID 1106).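 Further: score merges emission near 667 nm with signal to noise over three replicate slides.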 Conditions: higher = more signal.
In assay [10] the test system is Inhibin beta A chain (activin A). Nature of the assay: small molecules binding activin A – biochemical, small-molecule microarray, 635 nm fluorescence scan, primary screen (AID 1107).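 Further: mouse activin A protein probed at 4.33 µg/mL on printed slides; score merges bound-protein fluorescence near 667 nm with spot signal-to-noise.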 The note with it: INHBA, higher = more signal.
For assay [11], the system named is Human papillomavirus type 1a protein E7 (residues 44-93). The assay is described as follows: small molecules binding HPV E7 44-93 – biochemical, small-molecule microarray, residues 44-93, 635 nm fluorescence, primary screen (AID 1108).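 Further: E7 fragment applied at 1 µg/mL in TBST for 1 h at 4 C; score combines spot fluorescence with its signal to noise ratio.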 Conditions: fluorescence 635 nm, higher = more signal.
A short description of assay [12]: hepatitis C replication reporter changes, two-sided – Huh7 cells, luciferase reporter, HCV replication inhibitor project, primary screen (AID 1109).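 Further: huh7 hepatoma cells harbouring a luciferase neomycin HCV replicon reporter; luciferase luminescence as measure of HCV replicon replication; test concentration not given here.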 The note with it: Huh7 HCV replicon luciferase reporter, 48 h; higher = more signal.
Assay [13] has as its target Left-right determination factor 2 (Homo sapiens) (UniProt O00292). The assay is described as follows: small molecules binding LEFTY2 protein – biochemical, small-molecule microarray, 635 nm fluorescence scan, primary screen (AID 1110). The note with it: higher = more signal.
In assay [14] the target is Calmodulin-1 (Homo sapiens) (UniProt P0DP23). The assay is described as follows: small molecules binding calmodulin-1 with EGTA – biochemical, small-molecule microarray, Cy5-labelled CALM1, profiling panel (AID 1111).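 Further: labelled calmodulin applied in Tris saline Tween buffer holding calcium plus EGTA and DTT.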 The note with it: Cy5-CALM1 binding fluorescence, higher = more signal.
For assay [15] the target is unchanged. The assay is described as follows: small molecules binding Ca-loaded calmodulin-1 – biochemical, small-molecule microarray, Cy5-labelled CALM1, plus calcium, artefact control for SMM control-protein annotation, profiling panel (AID 1112).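 Further: score merges spot fluorescence with signal to noise from triplicate slides.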 Conditions: Cy5-CALM1 binding fluorescence, higher = more signal.
The nature of assay [16]: probe aWnt5a binding to arrayed compounds – biochemical, biotinylated probe, 635/667 nm fluorescence, primary screen (AID 1113).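 Further: score merges 667 nm fluorescence intensity with signal-to-noise per printed feature.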 Conditions: small-molecule microarray, higher = more signal.
Assay [17] in a line: probe aShh binding to arrayed compounds – biochemical, biotinylated probe, 635/667 nm fluorescence, primary screen (AID 1114).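 Further: probe is biotin-labelled aShh protein from a stem cell growth factor screen; measures binding of labelled protein to compounds printed on the slide; score merges feature fluorescence at 667 nm with signal-to-noise.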 Conditions: small-molecule microarray, higher = more signal.
A short description of assay [18]: probe aNog binding to arrayed compounds – biochemical, biotinylated probe, 635/667 nm fluorescence, primary screen (AID 1115).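 Further: probe is biotinylated aNog protein used at 0.15 µg/mL for 1 h at 4 C; z-score combines 667 nm fluorescence of each spot with its signal to noise.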 Conditions: small-molecule microarray, higher = more signal.
In assay [19] the target is Torsin-1A-interacting protein 1 (Homo sapiens) (UniProt Q5JTV8). The assay is described as follows: compound microarray binding of lysate hLAP1 – cell lysate, small-molecule microarray, COS7 lysate, 635/667 nm fluorescence, primary screen (AID 1116). Conditions: 635 nm fluorescence, higher = more signal.
Sequence of Torsin-1A-interacting protein 1 (Homo sapiens) (Q5JTV8 whole entry, looked up): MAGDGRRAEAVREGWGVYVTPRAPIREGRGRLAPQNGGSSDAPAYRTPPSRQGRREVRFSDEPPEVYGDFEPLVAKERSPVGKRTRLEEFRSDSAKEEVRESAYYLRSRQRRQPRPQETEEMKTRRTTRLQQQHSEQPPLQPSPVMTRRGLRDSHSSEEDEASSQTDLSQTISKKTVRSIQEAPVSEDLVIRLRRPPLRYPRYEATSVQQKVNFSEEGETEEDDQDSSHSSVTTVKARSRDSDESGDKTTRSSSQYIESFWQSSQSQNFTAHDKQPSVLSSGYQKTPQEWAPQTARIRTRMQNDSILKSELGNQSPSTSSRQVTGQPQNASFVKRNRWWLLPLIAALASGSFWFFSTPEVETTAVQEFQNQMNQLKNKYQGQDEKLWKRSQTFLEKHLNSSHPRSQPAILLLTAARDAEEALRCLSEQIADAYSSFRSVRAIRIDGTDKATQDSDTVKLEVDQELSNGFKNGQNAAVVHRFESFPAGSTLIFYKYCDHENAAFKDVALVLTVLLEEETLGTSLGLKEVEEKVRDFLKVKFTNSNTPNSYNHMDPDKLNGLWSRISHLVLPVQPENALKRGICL
Assay [20] concerns the target Alpha-bungarotoxin (Bungarus multicinctus) (UniProt P60615). Nature of the assay: compounds binding labelled alpha-BTX control protein – biochemical, small-molecule microarray, Alexa647 label, 635/667 nm fluorescence, artefact control for SMM control protein annotation, profiling panel (AID 1117). The note with it: alpha-BTX-A647 binding fluorescence, higher = more signal.

Sequence of Dickkopf-related protein 1 (Homo sapiens) (O94907 whole entry, looked up): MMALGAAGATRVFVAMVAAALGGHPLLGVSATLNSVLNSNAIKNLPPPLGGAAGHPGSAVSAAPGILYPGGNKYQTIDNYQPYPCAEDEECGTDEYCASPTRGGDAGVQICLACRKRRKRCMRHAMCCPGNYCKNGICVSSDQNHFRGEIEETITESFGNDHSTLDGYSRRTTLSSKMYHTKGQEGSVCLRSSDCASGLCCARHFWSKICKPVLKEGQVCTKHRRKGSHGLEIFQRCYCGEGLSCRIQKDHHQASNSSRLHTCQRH
Sequence of Left-right determination factor 2 (Homo sapiens) (O00292 whole entry, looked up): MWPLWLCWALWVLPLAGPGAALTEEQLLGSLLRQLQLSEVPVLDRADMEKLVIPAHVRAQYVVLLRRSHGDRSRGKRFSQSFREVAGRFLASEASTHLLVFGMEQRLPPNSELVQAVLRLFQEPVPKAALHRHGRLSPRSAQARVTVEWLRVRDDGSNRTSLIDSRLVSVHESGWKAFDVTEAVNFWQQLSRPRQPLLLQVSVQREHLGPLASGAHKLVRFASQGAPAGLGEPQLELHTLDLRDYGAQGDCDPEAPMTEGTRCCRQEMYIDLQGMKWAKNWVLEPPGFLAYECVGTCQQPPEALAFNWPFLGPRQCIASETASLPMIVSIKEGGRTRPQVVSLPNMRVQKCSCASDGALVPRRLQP
Sequence of Epidermal growth factor receptor (Homo sapiens) (P00533 whole entry, looked up): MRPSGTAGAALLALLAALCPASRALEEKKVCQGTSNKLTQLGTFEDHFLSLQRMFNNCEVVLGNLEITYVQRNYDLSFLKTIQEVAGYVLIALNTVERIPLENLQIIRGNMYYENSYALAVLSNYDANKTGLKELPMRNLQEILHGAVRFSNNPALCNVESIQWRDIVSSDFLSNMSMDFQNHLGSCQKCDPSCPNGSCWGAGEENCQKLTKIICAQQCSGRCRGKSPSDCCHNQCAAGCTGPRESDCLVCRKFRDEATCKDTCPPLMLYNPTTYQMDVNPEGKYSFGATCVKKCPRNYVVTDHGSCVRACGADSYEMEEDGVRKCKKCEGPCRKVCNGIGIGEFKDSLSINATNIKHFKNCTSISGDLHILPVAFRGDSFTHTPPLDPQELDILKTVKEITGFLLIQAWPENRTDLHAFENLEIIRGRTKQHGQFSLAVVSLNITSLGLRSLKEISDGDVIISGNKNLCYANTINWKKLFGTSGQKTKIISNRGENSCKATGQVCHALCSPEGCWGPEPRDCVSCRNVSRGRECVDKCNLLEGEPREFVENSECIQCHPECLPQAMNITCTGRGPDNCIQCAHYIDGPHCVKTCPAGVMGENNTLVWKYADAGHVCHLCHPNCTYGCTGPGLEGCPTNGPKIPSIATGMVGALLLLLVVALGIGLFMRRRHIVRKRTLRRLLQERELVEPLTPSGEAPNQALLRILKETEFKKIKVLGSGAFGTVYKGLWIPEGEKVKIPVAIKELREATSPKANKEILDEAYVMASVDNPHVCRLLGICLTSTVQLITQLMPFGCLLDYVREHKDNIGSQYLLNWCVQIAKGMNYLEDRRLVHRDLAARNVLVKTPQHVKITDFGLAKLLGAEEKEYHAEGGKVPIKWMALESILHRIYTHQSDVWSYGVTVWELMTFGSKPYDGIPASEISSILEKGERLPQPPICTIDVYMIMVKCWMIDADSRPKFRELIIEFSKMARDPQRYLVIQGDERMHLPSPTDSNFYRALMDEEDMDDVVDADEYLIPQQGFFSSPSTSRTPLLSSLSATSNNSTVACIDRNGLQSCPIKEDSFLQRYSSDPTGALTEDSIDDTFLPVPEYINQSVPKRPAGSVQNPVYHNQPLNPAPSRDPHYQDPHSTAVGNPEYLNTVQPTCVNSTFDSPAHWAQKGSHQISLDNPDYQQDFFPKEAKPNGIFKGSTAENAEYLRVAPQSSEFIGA
Sequence of Alpha-bungarotoxin (Bungarus multicinctus) (P60615 whole entry, looked up): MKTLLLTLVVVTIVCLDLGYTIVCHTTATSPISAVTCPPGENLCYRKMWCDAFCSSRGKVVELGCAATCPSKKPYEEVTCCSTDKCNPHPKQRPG

Regarding `COc1ccc(NC(=O)O[C@H]2[C@@H]3OC(=O)[C@H](Cc4cccc(Br)c4)C/C=C/C[C@@H](Cc4cccc(Br)c4)C(=O)O[C@H]3[C@@H](OC)O[C@@H]2CO)cc1`, the composite z-score in assay [1] came to 1.31; in [2], 0.13; in [3], 0.387; in [5], 0.638; in assay [6] it was 0.475; in assay [7] it was 0.4. For the same compound, the composite z-score in assay [8] stood at 0.324; in assay [9] it was 0.142; in [10], 0.735; in [11], 0.277; in assay [13], 0.601; in [14], 0.492. In addition, the composite z-score in [15] was -0.062; in [16] it was -0.027; in assay [17] it was 0.235; in assay [18], 0.325; in assay [19] it was 0.882; in assay [20], 0.526. Besides, the z-score in [4] was 0.044 (inactive); in assay [12] it was 0.714.
As to `NCCCCCNC(=O)[C@@H]1C[C@@H]2C(=O)N3CCC[C@H]3C(=O)N2[C@@H]1c1ccc(O)cc1`, the composite z-score stood at 1.1 in assay [1]; 0.919 in [2]; 0.857 in assay [3]; 0.927 in assay [5]; 1.14 in [6]; 0.114 in [7]. Besides, the composite z-score stood at 0.495 in assay [8]; 0.853 in [9]; 0.98 in assay [10]; 1.31 in assay [11]; 0.732 in [13]; 1.09 in assay [14]. The composite z-score was 1.12 in [15]; 0.216 in assay [16]; 0.163 in assay [17]; -0.477 in assay [18]; 1.05 in assay [19]; 0.494 in [20]. Moreover, the z-score in assay [4] was -0.274 (inactive); in [12] it was -0.837.
Take `COCCOC(=O)N1C(=O)[C@@]2(c3ccccc31)[C@H](c1ccccc1OCCO)N1[C@H](c3ccccc3)[C@H](c3ccccc3)OC(=O)[C@H]1[C@@H]2C(=O)N1CCCCCCC1`: the composite z-score in assay [1] was 1.91; in [2] it was 3.18; in assay [3], 1.76; in [5] it was 1.37; in assay [6], 1.37; in [7], 1.91. Further, the composite z-score in assay [8] came to 1.68; in assay [9], 2.31; in assay [10] it was 2.02; in assay [11], 1.53; in assay [13], 1.73; in [14], 2.8. The composite z-score in [15] amounted to 1.47; in assay [16] it was 1.5; in assay [17], 3.37; in [18], 3.61; in [19], 5.43; in [20], 3.1. Also, the z-score in assay [4] was -1.46 (inactive); in [12], -3.17.
For the compound `CC(C)C[C@@H]1NC(=O)CNC(=O)[C@@]23C(=O)N[C@@H](Cc4ccccc4)C2[C@H](C)[C@@]2(C)O[C@H]2C3/C=C/C/C=C\CNC1=O` (stereo not given in full), the composite z-score was 0.15 in assay [1]; -0.212 in assay [2]; -0.445 in assay [3]; 0.569 in assay [5]; 1.15 in [6]; 0.366 in [7]. The composite z-score in assay [8] is 1.04; in [9] it was 0.568; in [10] it was 1.25; in assay [11], 1.39; in assay [13], 0.6; in assay [14], -0.263. In addition, the composite z-score is -0.825 in assay [15]; -0.147 in assay [16]; -0.388 in assay [17]; -0.177 in assay [18]; 0.625 in assay [19]; 0.985 in assay [20]. For the same compound, the figures for the z-score in assay [4] and in assay [12] were 0.426 (inactive) and -0.275, respectively.
As for `CN1C(=O)[C@@H]2[C@@H](CC(COc3ccccc3)=C([C@H](O)CCc3ccccc3)[C@@H]2CO)C1=O`, the composite z-score in [1] is -0.194; in assay [2], -0.0537; in [3], -0.317; in assay [5] it was -0.0903; in assay [6], -0.621; in assay [7], 0.218. Moreover, the composite z-score in [8] was -0.0809; in [9], 0.298; in assay [10], 0.484; in assay [11] it was -0.531; in assay [13], 0.0752; in assay [14] it was -0.548. The composite z-score in [15] was -0.343; in [16], -0.243; in assay [17], -0.304; in [18], -0.398; in assay [19], 0.0197; in assay [20], -0.278. Besides, the z-score in assay [4] was -0.165 (inactive); in assay [12], -0.113.
With `CN(C)CCCCNC(=O)[C@H]1C[C@H]2C(=O)N[C@@H](CCCC[N+](C)(C)C)C(=O)N2[C@H]1c1ccc(O)cc1`, the composite z-score in assay [1] was 1.26; in assay [2], -0.209; in [3] it was -0.328; in [5], -0.937; in assay [6], -0.55; in assay [7], -0.327. In addition, the composite z-score in assay [8] is -0.205; in [9], 0.357; in assay [10] it was 0.0643; in [11], -1.55; in assay [13], -0.0658; in assay [14] it was -0.0691. Further, the composite z-score in assay [15] is -0.441; in assay [16], -0.208; in assay [17], -0.2; in assay [18], -0.253; in [19], -0.511; in [20], 0.15. For the same compound, the z-score was -1.48 (inactive) in assay [4] and -0.027 in assay [12].

Source of the values: PubChem BioAssay.
